Data on six molecules can be found in PubChem BioAssay (NCATS).

Assay [1] addresses Glucocorticoid receptor (Homo sapiens) (UniProt P04150). The experiment in a line: qHTS assay for small molecule agonists of glucocorticoid receptor signaling (AID 588532; active = well fitted curve in the direction sought with a large enough effect in the signal ratio, with a control signal flat; the % refers to the signal ratio;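 note: 100% = dexamethasone at 0.1 µM and 0% = DMSO only wells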). The conditions noted are these: HeLa MMTV-bla, beta-lactamase ratio, agonist, 18 h; stronger effect = higher value; percent of dexamethasone control, DMSO zero. An outline of the steps:
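Titration series, up to 92 uM, applied to GRE-bla HeLa cells for 18 h at 37 C. Detection by CCF4 FRET substrate after 2 h at RT.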

Assay [2] deals with Vitamin D3 receptor (Homo sapiens) (UniProt P11473). The experiment in a line: qHTS assay for small molecule agonists of vitamin D receptor signaling (AID 588543; calls by dose curve;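 note: 0% = DMSO basal and 100% = reference agonist control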). The conditions noted are these: HEK293T VDR-UAS-bla, beta-lactamase ratio, 16 h; series mostly up to 76.8 µM. Put shortly: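 β-lactamase reporter, VDR-UAS-bla HEK293T, agonist mode. Cells plated 5 h at 37 °C, compound titration 16 h at 37 °C, CCF4 dye 2 h RT, ratio 460/530 nm. Hill fit → EC50, efficacy vs 50 nM 1α,25-(OH)2D3.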
Vitamin D3 receptor (Homo sapiens), sequence (P11473 whole entry, looked up): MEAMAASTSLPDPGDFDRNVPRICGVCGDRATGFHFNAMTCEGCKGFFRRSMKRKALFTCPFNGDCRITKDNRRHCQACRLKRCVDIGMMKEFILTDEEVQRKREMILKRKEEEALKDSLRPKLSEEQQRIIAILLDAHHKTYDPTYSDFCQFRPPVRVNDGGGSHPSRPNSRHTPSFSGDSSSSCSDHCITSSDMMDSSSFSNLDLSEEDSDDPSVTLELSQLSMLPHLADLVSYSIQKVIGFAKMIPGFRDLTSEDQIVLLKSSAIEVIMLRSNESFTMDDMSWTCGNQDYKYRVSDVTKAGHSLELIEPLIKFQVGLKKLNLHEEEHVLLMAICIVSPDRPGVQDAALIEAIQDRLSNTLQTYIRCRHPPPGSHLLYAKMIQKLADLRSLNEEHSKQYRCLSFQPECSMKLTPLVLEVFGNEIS
For orientation: In qHTS, concentration-response curves come from the screen itself.

Assay [3] has as its target Thyroid hormone receptor beta (Homo sapiens) (UniProt P10828). As to the kind of experiment: qHTS assay for small molecule antagonists of thyroid hormone receptor beta signaling (AID 588547; active = well fitted inhibition curve with a large enough effect in the signal ratio, with a control signal flat, not every such curve was filed as active; the % refers to the signal ratio;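 note: cells stimulated with 0.4 nM T3 agonist during compound exposure; % is set by controls: 0 for no effect and ±100 for the full control effect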). The conditions noted are these: TR-UAS-bla HEK293, beta-lactamase ratio, antagonist mode, 18 h. An outline of the steps: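 TR-UAS-bla GripTite HEK293 cells in 2% charcoal/dextran FBS medium were preincubated 4 h at 37 C, given compound (0.59 nM to 92 uM) plus 0.4 nM T3 (final) for 18 h, then CCF4 for 2 h at RT; Hill fit gave IC50.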

Assay [4] can be described thus: qHTS assay for small molecule activators of the p53 signaling pathway (AID 651743; active = well fitted activation curve with a large enough effect in the signal ratio, not every such curve was filed as active; the % refers to the signal ratio; note: % of control where 0% means no effect). The conditions noted are these: HCT-116 p53RE-bla, beta-lactamase FRET ratio, 16 h; activation: stronger effect = higher value. Put shortly: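 p53RE-bla HCT-116 cells with a stably integrated beta-lactamase reporter under p53 response elements were plated, rested 5 hours at 37 C/5% CO2, then exposed to compounds in DMSO for 16 hours at 37 C. LiveBLAzer B/G FRET substrate was read after 2 hours at room temperature.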

Assay [5] is described as follows: qHTS assay for environmental chemicals that activate the Aryl hydrocarbon Receptor (AhR) signaling pathway (AID 651777). Note: % of control where 0% means no effect; nearly all actives have a fitted effect of over 15% in size. The conditions noted are these: 1A2-DRE human hepatoma cells, luciferase, 24 h; activation: stronger effect = higher value. Put shortly:
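Luminescence read-out: One-Glo added for 30 min at RT after 24 hr compound treatment (37 C, 5% CO2) of human hepatoma cells expressing a DRE/CYP1A2 promoter–luciferase reporter; increased signal indicates AhR activation.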

Assay [6] concerns the target Peroxisome proliferator-activated receptor alpha (Homo sapiens) (UniProt Q07869). The experiment in a line: qHTS assay for small molecule agonists of the peroxisome proliferator-activated receptor alpha (PPARalpha) signaling pathway (AID 651778). Note: % of control where 0% means no effect. The conditions noted are these: PathHunter PPARalpha complementation, chemiluminescence, 6 h; max response: stronger effect = higher value. An outline of the steps:
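Cells plated at 2,000/well and held overnight at 37 C, 5% CO2, then compound added by pin tool for 6 hr; after PathHunter detection reagent and 60 min at room temperature, chemiluminescence from enzyme complementation was read.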

A short description of assay [7]: qHTS assay for small molecule agonists of the antioxidant response element (ARE) signaling pathway measured by Nrf2-dependant transcriptional activity (AID 720636; active = well fitted curve in the direction sought with a large enough effect in the repeat runs; an effect the other way counts as inactive or inconclusive;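 note: HepG2 cells with an ARE-driven luciferase reporter; % of control where 0% means no effect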). The conditions noted are these: ARE-luc HepG2, Nrf2 luciferase reporter, 16 h; series mostly up to 92.4 µM. Put shortly: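 HepG2 ARE-luc reporter line, 1% dialyzed FBS; 6 hr attachment at 37 C, compound pinned in, 16 hr at 37 C/5% CO2; ONE-Glo, 30 min RT, luminescence read.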

The nature of assay [8]: qHTS assay for small molecule agonists of the antioxidant response element (ARE) signaling pathway measured by Nrf2-dependant transcriptional activity - cell viability counter screen (AID 720653; active = well fitted curve in the direction sought with a large enough effect in the repeat runs; an effect the other way counts as inactive or inconclusive; note: % is set by controls: 0 for no effect and ±100 for the full control effect). The conditions noted are these: ARE-bla HepG2 viability, CellTiter-Glo ATP luminescence, 16 h; max response: stronger effect = lower value. An outline of the steps:
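ARE-bla HepG2 cells (2,000/well) rested 5 hrs at 37C/5% CO2, then exposed to compounds in DMSO for 16 hrs. Viability was read in the same wells as intracellular ATP by luminescence, 30 min at room temperature after reagent addition.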

Assay [9] in a line: qHTS assay for cell viability of HEK293 cells (AID 743288). Note: % is set by controls: 0 for no effect and ±100 for the full control effect; nearly all actives have a fitted effect of over 50% in size. The conditions noted are these: ATP luminescence (CellTiter-Glo), 18 h; max response: stronger effect = lower value. Put shortly:
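Environmental chemicals tested in qHTS format against parental HEK293 cells; 18 h treatment, 37 C; read-out ATP luminescence (CellTiter-Glo), 30 min RT development.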

The nature of assay [10]: qHTS assay for cell viability of the p53RE-bla HCT-116 cell line (AID 743292). Note: % is set by controls: 0 for no effect and ±100 for the full control effect; nearly all actives have a fitted effect of over 55% in size. The conditions noted are these: p53RE-bla HCT-116 viability, ATP luminescence, 16 h; series mostly up to 95 µM. An outline of the steps: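 Luminescent ATP quantitation (CellTiter-Glo) served as the viability read-out; reagent was added after 16 h compound exposure at 37 C and read after 30 min at room temperature. Cells: p53RE-bla HCT-116, 4,000 per well.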

For assay [11], the target named is Nuclear receptor subfamily 1 group I member 2 (Rattus norvegicus) (UniProt Q9R1A7). The experiment in a line: qHTS assay for small molecule activators of the rat pregnane X receptor (rPXR) signaling pathway (AID 651751; call rule not given here; note: 0% is about no effect). The conditions noted are these: rPXR reporter cells, luciferase (One-Glo), 24 h.
Nuclear receptor subfamily 1 group I member 2 (Rattus norvegicus), sequence (Q9R1A7 whole entry, looked up): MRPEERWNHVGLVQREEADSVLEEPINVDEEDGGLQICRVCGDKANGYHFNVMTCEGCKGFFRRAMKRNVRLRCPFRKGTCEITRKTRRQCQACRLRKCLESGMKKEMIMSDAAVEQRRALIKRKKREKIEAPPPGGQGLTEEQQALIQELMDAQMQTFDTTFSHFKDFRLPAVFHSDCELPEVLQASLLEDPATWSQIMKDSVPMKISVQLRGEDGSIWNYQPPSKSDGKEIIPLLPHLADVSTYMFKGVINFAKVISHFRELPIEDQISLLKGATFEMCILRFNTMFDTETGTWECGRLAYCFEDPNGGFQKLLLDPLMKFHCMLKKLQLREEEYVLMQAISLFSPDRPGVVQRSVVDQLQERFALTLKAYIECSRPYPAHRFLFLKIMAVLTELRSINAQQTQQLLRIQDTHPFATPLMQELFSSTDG
The nature of assay [12]: qHTS assay for small molecule activators of the human pregnane X receptor (PXR) signaling pathway (AID 720659; call rule not given here; note: 0% is about no effect). The conditions noted are these: DPX-2 HepG2 CYP3A4-luciferase, 24 h; series mostly up to 92.3 µM.
In assay [13] the target is Vitamin D3 receptor (Homo sapiens) (UniProt P11473). As to the kind of experiment: qHTS assay for small molecule antagonists of vitamin D receptor signaling (AID 588541; calls by dose curve;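 note: receptor activated by calcitriol during compound treatment; % is set by controls: 0 for no effect and ±100 for the full control effect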). The conditions noted are these: HEK293T VDR-UAS-bla, beta-lactamase ratio, antagonist mode; series mostly up to 76.7 µM. Put shortly:
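VDR-UAS-bla HEK293T cells (2000/well, 2% charcoal-stripped FBS) were treated with titrated compounds plus 1-alpha,25-dihydroxyvitamin D3 (50 nM or 3 nM final) for 16 h at 37 C. CCF4 beta-lactamase fluorescence was read; Hill fits gave IC50.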

Assay [14] is described as follows: qHTS assay for small molecule agonists of retinoid X receptor alpha signaling (AID 588544). The conditions noted are these: HEK293T RXRa-UAS-bla, beta-lactamase reporter, 18 h; 530 nm emission.
The target in assay [15] is Thyroid hormone receptor beta (Homo sapiens) (UniProt P10828). As to the kind of experiment: qHTS assay for small molecule agonists of thyroid hormone receptor beta signaling (AID 588545; calls by dose curve;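 note: 0% = DMSO only and 100% = 10 nM T3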). The conditions noted are these: TR-UAS-bla GripTite HEK 293, beta-lactamase ratio, agonist mode, 18 h; series mostly up to 76.7 µM. An outline of the steps:
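TR-UAS-bla-GripTite HEK 293 cells in medium with 2% charcoal/dextran FBS, 0.1 mM NEAA and 1 mM sodium pyruvate were treated with titrated compounds for 18 hrs at 37 C. Beta-lactamase reporter was read with CCF4 dye (ex 405, em 460/530 nm); EC50 from Hill fits.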

Assay [16] can be described thus: qHTS assay for small molecule antagonists of retinoid X receptor alpha signaling (AID 588546; active = well fitted inhibition curve with a large enough effect in the signal ratio, with a control signal flat, not every such curve was filed as active; the % refers to the signal ratio;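 note: cells stimulated with 9-cis-retinoic acid as agonist; % is set by controls: 0 for no effect and ±100 for the full control effect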). The conditions noted are these: HEK293T RXRa-UAS-bla, beta-lactamase ratio, antagonist mode; measured here: W530 green channel, cytotoxicity proxy. Put shortly: (§1)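 Beta-lactamase reporter inhibition, read as CCF4 fluorescence ratio (ex 405, em 460/530 nm) after 2 h at RT. HEK293T UAS-bla cells, 2500/well, were stimulated with 9-cis-RA at 500 or 100 nM final alongside test compound for 18 h at 37 C.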

For assay [17], the target named is Retinoic acid receptor RXR-alpha (Homo sapiens) (UniProt P19793). Described as above. The conditions noted are these: HEK293T RXRa-UAS-bla, beta-lactamase ratio, antagonist mode. An outline of the steps: as §1
Retinoic acid receptor RXR-alpha (Homo sapiens), sequence (P19793 whole entry, looked up): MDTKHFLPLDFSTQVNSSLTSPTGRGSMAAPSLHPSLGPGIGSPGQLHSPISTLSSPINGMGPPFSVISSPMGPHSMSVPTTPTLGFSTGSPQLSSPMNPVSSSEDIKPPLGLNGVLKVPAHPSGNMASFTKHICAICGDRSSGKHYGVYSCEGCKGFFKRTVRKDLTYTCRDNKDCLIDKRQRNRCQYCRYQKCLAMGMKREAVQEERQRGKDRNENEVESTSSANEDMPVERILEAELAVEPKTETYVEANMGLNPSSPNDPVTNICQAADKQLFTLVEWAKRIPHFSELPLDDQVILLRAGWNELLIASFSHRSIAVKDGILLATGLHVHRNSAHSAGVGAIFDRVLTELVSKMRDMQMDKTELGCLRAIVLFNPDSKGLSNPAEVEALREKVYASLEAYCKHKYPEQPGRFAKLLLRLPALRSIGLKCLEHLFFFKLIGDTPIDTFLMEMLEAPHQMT
For assay [18], the target named is Peroxisome proliferator-activated receptor gamma (Homo sapiens) (UniProt P37231). The experiment in a line: qHTS assay for small molecule agonists of peroxisome proliferator-activated receptor gamma signaling (AID 588536; active = well fitted curve in the direction sought with a large enough effect in the signal ratio, with a control signal flat, not every such curve was filed as active; the % refers to the signal ratio;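 note: 0% = DMSO basal wells and 100% = rosiglitazone at 2 µM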). The conditions noted are these: HEK293 PPARg-UAS-bla, beta-lactamase ratio, 16 h, percent of rosiglitazone response, DMSO as zero; series mostly up to 76.7 µM. An outline of the steps: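 GeneBLAzer PPAR-gamma-UAS-bla HEK293 cells in 1% charcoal/dextran-treated FBS medium were treated 16 h at 37 C with compounds. Beta-lactamase activity was read by CCF4 ratio (460/530 nm). Response was normalized to 2 uM rosiglitazone (100%) and DMSO, then Hill-fitted for EC50 and efficacy.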
Peroxisome proliferator-activated receptor gamma (Homo sapiens), sequence (P37231 whole entry, looked up): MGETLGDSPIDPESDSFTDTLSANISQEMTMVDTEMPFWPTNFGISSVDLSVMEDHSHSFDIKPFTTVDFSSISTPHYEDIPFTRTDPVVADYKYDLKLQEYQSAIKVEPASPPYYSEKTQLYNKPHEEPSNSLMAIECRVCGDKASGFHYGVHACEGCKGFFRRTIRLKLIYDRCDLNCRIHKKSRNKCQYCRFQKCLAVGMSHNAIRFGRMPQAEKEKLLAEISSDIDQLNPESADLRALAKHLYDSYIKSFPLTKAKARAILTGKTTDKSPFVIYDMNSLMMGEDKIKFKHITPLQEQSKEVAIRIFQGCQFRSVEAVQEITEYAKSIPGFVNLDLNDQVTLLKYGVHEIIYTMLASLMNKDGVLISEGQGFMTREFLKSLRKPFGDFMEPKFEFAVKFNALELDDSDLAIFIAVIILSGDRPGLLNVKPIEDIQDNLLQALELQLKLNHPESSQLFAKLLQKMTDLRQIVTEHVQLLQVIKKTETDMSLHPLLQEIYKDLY

Assay [19] can be described thus: qHTS assay for small molecule antagonists of peroxisome proliferator-activated receptor delta signaling (AID 588535; active = well fitted inhibition curve with a large enough effect in the signal ratio, with a control signal flat, not every such curve was filed as active; the % refers to the signal ratio;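 for max response: cells co-treated with a PPAR-delta agonist as stimulator during compound exposure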). The conditions noted are these: HEK293T PPARd-UAS-bla, beta-lactamase FRET ratio, 18 h; 460 nm channel. An outline of the steps: (§2)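 GeneBLAzer PPAR-delta-UAS-bla HEK293T cells in medium with 2% charcoal/dextran FBS were preincubated 5 hrs at 37 C, then given compounds, incubated 18 hrs at 37 C, and read by CCF4 beta-lactamase fluorescence; IC50 from Hill fits.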

For assay [20], the target named is Peroxisome proliferator-activated receptor delta (Homo sapiens) (UniProt Q03181). The description is as above. The conditions noted are these: HEK293T PPARd-UAS-bla, beta-lactamase FRET ratio, 18 h; series mostly up to 76.7 µM. An outline of the steps: as §2
Peroxisome proliferator-activated receptor delta (Homo sapiens), sequence (Q03181 whole entry, looked up): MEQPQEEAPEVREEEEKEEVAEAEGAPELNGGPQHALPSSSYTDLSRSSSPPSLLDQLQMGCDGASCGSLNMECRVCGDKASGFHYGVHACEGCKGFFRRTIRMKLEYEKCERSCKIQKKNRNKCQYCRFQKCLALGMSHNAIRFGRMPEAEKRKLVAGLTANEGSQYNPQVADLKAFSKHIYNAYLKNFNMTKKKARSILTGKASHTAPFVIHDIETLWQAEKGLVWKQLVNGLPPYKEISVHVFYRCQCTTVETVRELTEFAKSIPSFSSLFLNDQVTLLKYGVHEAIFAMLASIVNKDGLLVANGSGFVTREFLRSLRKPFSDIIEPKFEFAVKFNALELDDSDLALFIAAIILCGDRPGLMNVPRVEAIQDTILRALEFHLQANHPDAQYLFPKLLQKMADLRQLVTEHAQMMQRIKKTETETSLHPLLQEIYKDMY

Results filed as inconclusive are left out. Active and inactive are the calls of the source. Unless noted, calls come from the whole dose curve; as a rule, active = well fitted curve in the direction sought with a large enough effect; inconclusive = small, poorly fitted or top-dose-only effect, or another doubt; inactive = no such curve, though single readings can be large; an effect the other way counts as inactive or inconclusive.

Thyroid hormone receptor beta (Homo sapiens), sequence (P10828 whole entry, looked up): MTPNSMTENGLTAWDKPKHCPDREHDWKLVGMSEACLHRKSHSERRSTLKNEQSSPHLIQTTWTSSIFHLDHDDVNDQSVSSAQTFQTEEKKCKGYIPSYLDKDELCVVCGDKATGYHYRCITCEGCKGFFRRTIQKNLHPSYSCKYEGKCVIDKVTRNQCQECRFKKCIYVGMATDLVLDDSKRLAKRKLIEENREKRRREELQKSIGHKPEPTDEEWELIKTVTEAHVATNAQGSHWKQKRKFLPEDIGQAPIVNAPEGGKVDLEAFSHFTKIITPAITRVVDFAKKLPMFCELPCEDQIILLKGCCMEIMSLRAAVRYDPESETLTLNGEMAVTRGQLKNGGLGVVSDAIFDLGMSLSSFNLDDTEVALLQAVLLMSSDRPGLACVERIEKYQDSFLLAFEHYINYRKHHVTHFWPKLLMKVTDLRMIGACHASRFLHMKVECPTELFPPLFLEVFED
Peroxisome proliferator-activated receptor alpha (Homo sapiens), sequence (Q07869 whole entry, looked up): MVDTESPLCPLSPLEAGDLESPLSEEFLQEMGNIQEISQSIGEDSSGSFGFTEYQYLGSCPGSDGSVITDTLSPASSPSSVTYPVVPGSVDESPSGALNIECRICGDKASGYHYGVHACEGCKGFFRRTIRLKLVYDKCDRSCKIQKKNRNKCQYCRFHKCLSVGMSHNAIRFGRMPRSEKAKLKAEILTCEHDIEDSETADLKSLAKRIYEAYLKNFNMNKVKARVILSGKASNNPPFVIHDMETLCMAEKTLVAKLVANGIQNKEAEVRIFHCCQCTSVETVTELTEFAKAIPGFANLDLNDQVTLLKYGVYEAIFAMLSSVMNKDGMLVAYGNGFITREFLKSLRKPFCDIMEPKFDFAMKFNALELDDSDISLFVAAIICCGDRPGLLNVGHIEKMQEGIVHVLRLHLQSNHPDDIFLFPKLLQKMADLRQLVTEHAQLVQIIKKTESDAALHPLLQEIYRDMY
Glucocorticoid receptor (Homo sapiens), sequence (P04150 whole entry, looked up): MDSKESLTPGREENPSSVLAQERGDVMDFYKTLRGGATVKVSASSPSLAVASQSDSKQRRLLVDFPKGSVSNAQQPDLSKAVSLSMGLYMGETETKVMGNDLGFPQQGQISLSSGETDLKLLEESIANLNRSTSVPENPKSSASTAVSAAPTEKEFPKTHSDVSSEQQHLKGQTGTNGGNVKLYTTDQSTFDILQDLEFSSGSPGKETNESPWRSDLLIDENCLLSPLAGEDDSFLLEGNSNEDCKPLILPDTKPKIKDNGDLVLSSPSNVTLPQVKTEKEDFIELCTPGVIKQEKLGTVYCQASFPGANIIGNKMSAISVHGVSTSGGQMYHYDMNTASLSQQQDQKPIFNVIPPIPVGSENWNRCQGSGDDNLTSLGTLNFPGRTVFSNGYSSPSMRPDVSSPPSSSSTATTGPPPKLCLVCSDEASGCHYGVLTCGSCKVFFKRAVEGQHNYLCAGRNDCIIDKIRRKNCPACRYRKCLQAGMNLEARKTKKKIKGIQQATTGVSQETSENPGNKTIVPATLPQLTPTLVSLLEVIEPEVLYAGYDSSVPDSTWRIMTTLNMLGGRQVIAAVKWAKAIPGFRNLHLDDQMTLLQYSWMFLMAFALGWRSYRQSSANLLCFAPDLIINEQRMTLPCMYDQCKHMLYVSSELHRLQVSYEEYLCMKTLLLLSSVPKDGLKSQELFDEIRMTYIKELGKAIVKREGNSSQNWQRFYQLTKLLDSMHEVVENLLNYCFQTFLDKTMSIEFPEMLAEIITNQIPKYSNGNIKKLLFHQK

For the molecule `Oc1ccc(Nc2ccccc2)cc1`, the results for the activation in assay [1], in assay [4] and in [5] were -7.61% (inactive), 16.3% (inactive) and -0.687% (inactive), respectively. Further, the result in [2] and in assay [12] was inactive. The activity change % (negative = inhibition) in assay [3] was -3.3% (inactive). Moreover, the max response in [6] is -0.779% (inactive); in assay [8], -6.61% (inactive); in assay [9], -10.5% (inactive); in assay [11] it was 0.0407% (inactive). Further, the Potency entry in [7] and in [10] was “inactive” in each case.
Regarding `CCCCC(CC)COC(=O)CS` (centres undefined), the activation was 8.21% (inactive) in assay [1] and -0.039% (inactive) in [4]. Besides, the Potency result in assay [13], in assay [15], in assay [7] and in assay [10] was “inactive” each time. The outcome in [2] and in assay [12] was inactive. Also, the max response in assay [14] was -9.7%; in [16] it was -9.5%; in [17], 2.49% (inactive); in [6], -1.44% (inactive); in [8], 1.32% (inactive); in [9], -2.56% (inactive). Also, in assay [11], the max response is 0.0458% (inactive). Also, the activity change % (negative = inhibition) in [3] is 1.03% (inactive).
In the case of `C[C@]12CC[C@@H]3c4ccc(O)cc4CC[C@H]3[C@@H]1CC[C@H]2O`, the activation in [1] is -4.59% (inactive); in assay [4], 23.4% (inactive); in assay [5], 0.328% (inactive). Besides, the result in assay [18] and in assay [2] was inactive. For the same molecule, the Potency entry in assay [13], in [15], in assay [7] and in assay [10] was “inactive” in each case. Moreover, in assay [3], the activity change % (negative = inhibition) was -9.59% (inactive). Also, the max response is -10.8% (inactive) in assay [8] and -24% (inactive) in assay [9].
As to `CCCCCCCC[Si](OCC)(OCC)OCC`, the activation is -8.51% (inactive) in assay [1], 1.43% (inactive) in assay [4] and 0.203% (inactive) in [5]. For the same molecule, the max response was 2.69% in [19]; -6.97% in assay [16]; 0.0712% (inactive) in [6]; 5.53% (inactive) in assay [8]; 0.144% (inactive) in assay [9]; 6.41% (inactive) in [11]. Moreover, the Potency entry in assay [20], in [13], in assay [15], in assay [7] and in assay [10] was “inactive” throughout. The result in assay [18] and in assay [12] was inactive. Further, the activity change % (negative = inhibition) in assay [3] is 3.89% (inactive).
For the molecule `Cc1ccc2c(c1)C(=O)OC2=O`, the activation in assay [1] is -1.62% (inactive); in assay [4], -6.05% (inactive); in assay [5], 2.38% (inactive). In addition, the max response in assay [19] is 33.6%; in assay [14], -13.4%; in assay [16] it was -9.63%; in assay [17], -14.4% (inactive); in [6], -2.31% (inactive); in assay [8], -8.54% (inactive). Moreover, the figures for the max response in assay [9] and in [11] were -7.63% (inactive) and 0.0212% (inactive), respectively. Besides, the Potency result in assay [20], in [13], in [7] and in assay [10] was “inactive” throughout. For the same molecule, the outcome in [18], in assay [2] and in assay [12] was inactive. Moreover, the activity change % (negative = inhibition) in assay [3] is -5.6% (inactive).
Turning to `C=C(C)C(=O)OCCOCCOCCOC(=O)C(=C)C`, the activation in assay [1] was 9.85% (inactive); in assay [4], -4.46% (inactive); in assay [5] it was -1.22% (inactive). The outcome in assay [18], in assay [2] and in [12] was inactive. Also, the Potency result in assay [13], in assay [15], in assay [7] and in assay [10] was “inactive” in each case. For the same molecule, the max response in assay [14] is 1.13%; in assay [16], 3.38%; in assay [17], 4.6% (inactive); in [6] it was -0.929% (inactive); in [8] it was -16.9% (inactive); in assay [9], -8.3% (inactive). Also, the max response in assay [11] was -0.564% (inactive). In [3], the activity change % (negative = inhibition) is -12.3% (inactive).
